The term inhibition denotes the relative decrease from the control value, in per cent.

This note sets out measurements from ChEMBL document CHEMBL1961873, “Compounds: GSK PKIS; Assays: Nanosyn kinase panel” (2012).

SMILES strings stand for the structures.

Test [1] deals with T1, Tyrosine-protein kinase receptor TYRO3 (Homo sapiens) (UniProt Q06418).
T1 sequence (whole entry): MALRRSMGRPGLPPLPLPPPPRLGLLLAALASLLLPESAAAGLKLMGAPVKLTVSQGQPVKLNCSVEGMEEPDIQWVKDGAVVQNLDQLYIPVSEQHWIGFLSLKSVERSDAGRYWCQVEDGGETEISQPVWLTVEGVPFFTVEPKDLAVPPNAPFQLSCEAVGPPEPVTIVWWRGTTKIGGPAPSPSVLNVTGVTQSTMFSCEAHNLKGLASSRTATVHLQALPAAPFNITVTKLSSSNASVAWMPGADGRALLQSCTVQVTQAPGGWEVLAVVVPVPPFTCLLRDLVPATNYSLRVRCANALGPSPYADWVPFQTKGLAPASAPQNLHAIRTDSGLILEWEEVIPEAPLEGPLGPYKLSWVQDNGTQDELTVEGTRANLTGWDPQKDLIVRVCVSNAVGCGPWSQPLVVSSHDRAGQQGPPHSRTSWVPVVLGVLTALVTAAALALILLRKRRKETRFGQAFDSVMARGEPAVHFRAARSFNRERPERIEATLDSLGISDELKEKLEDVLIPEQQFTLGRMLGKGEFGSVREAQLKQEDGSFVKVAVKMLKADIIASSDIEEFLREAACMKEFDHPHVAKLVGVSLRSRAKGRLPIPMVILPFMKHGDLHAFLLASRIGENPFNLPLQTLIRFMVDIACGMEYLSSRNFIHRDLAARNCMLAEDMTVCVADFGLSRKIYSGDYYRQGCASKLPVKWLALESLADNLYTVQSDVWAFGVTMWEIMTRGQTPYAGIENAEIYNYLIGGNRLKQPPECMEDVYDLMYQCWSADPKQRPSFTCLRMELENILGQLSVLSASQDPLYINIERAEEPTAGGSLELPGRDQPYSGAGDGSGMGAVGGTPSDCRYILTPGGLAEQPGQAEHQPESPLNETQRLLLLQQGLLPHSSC
To be noted: at 1 µM.

In test [2] the target is Tyrosine-protein kinase Yes (Homo sapiens) (UniProt P07947). The following applies: at 0.1 µM.
Chain of Tyrosine-protein kinase Yes (Homo sapiens) (P07947 2-543 limits assumed): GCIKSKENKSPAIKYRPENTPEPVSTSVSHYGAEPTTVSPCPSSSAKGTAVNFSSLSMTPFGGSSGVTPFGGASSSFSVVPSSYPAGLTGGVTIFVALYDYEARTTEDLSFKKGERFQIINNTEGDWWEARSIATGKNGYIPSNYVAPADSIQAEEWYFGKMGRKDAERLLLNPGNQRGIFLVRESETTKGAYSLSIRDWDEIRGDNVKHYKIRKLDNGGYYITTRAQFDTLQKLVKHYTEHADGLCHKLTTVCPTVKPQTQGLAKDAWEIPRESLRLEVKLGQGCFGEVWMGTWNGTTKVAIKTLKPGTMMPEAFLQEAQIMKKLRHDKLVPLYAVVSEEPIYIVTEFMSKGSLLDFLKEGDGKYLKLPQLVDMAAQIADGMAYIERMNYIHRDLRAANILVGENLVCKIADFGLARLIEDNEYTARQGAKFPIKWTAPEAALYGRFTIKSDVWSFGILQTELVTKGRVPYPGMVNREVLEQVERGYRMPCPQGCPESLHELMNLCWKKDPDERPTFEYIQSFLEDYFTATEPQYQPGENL
The target is the same in test [3]. To be noted: at 1 µM.
Test [4] deals with T2, Tyrosine-protein kinase ZAP-70 (Homo sapiens) (UniProt P43403).
T2 sequence (whole entry): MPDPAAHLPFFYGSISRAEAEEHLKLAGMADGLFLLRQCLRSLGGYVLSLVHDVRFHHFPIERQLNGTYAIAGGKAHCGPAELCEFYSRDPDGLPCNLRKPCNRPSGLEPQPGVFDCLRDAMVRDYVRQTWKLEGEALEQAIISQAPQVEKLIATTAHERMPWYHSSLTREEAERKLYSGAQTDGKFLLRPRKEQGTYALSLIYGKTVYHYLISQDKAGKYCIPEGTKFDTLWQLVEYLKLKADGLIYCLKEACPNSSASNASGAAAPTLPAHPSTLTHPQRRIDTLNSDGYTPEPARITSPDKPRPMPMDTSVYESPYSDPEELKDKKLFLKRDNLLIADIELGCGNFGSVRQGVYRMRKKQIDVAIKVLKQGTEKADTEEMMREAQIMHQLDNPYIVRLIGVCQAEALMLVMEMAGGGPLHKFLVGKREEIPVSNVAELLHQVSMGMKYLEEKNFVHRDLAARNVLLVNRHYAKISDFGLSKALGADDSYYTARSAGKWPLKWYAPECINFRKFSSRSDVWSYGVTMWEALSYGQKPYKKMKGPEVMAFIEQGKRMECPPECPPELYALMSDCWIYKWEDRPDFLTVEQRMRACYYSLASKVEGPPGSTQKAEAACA
The following applies: at 0.1 µM.

For test [5], the target named is T2, Tyrosine-protein kinase ZAP-70 (Homo sapiens). To be noted: at 1 µM.
Test [6] deals with Serine/threonine-protein kinase B-raf (Homo sapiens) (UniProt P15056). To be noted: at 0.1 µM.
Chain of Serine/threonine-protein kinase B-raf (Homo sapiens) (P15056 whole entry): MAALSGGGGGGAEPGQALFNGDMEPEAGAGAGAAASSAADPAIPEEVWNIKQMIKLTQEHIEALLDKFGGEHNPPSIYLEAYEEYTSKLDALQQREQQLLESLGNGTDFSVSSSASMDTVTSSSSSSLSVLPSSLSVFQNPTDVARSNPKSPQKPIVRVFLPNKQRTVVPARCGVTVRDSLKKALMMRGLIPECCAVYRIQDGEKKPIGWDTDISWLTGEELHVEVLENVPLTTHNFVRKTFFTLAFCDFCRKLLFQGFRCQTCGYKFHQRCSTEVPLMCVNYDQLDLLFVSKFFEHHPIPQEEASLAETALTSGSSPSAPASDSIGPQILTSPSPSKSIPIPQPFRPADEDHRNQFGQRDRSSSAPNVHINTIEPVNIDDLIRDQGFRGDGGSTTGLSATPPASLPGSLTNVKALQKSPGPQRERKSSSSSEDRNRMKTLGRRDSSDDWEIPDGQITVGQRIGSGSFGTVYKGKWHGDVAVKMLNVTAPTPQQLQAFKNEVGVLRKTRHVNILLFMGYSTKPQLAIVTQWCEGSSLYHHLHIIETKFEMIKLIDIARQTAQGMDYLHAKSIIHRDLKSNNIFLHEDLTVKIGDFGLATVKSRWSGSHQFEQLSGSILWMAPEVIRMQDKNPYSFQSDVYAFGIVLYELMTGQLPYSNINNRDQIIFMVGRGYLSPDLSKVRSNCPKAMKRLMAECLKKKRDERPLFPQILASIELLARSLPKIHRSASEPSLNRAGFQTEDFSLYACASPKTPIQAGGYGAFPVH
Test [7] shares this target. The following applies: at 1 µM.
The test system of test [8] is Serine/threonine-protein kinase B-raf (Homo sapiens), P15056 [V600E]. The following applies: at 0.1 µM.
Chain of Serine/threonine-protein kinase B-raf (Homo sapiens), P15056 [V600E] (P15056 whole entry V600E): as the sequence (P15056 whole entry) above, with V600E counted along it
For test [9] the test system is unchanged. The following applies: at 1 µM.
Test [10] deals with RAF proto-oncogene serine/threonine-protein kinase (Homo sapiens) (UniProt P04049). The following applies: at 0.1 µM.
Chain of RAF proto-oncogene serine/threonine-protein kinase (Homo sapiens) (P04049 whole entry): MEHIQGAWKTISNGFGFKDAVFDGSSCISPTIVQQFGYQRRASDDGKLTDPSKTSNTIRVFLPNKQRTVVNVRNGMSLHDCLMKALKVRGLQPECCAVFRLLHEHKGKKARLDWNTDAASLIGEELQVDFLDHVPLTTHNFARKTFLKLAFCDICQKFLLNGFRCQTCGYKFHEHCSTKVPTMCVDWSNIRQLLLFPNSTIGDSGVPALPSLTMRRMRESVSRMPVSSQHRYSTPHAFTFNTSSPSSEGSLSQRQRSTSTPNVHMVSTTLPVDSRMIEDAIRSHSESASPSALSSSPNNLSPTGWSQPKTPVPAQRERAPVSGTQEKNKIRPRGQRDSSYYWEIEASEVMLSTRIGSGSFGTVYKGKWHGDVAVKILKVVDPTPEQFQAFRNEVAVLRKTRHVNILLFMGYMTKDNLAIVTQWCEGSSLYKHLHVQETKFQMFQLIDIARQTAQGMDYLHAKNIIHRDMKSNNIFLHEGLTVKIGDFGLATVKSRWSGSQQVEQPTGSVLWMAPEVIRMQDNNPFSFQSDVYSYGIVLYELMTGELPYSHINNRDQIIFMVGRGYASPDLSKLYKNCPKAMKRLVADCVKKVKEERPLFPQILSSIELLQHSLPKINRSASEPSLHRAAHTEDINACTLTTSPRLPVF
Test [11] shares this target. The following applies: at 1 µM.
For test [12], the target named is T3, Interleukin-1 receptor-associated kinase 4 (Homo sapiens) (UniProt Q9NWZ3).
T3 sequence (whole entry): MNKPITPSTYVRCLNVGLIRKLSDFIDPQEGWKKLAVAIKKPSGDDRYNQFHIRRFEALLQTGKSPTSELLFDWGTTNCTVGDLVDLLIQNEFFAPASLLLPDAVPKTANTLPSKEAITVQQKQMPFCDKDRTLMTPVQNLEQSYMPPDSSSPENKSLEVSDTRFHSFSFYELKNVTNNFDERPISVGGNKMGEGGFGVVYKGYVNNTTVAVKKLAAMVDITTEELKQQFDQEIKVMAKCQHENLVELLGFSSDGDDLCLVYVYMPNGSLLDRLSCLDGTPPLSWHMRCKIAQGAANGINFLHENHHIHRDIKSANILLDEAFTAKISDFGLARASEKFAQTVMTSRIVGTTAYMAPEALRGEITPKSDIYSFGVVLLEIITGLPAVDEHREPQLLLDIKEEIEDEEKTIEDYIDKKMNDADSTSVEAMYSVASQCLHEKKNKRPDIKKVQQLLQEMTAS
The following applies: at 0.1 µM.

Test [13] addresses T3, Interleukin-1 receptor-associated kinase 4 (Homo sapiens). The following applies: at 1 µM.
For test [14], the target named is Leucine-rich repeat serine/threonine-protein kinase 2 (Homo sapiens) (UniProt Q5S007). The following applies: at 0.1 µM.
Chain of Leucine-rich repeat serine/threonine-protein kinase 2 (Homo sapiens) (Q5S007 whole entry): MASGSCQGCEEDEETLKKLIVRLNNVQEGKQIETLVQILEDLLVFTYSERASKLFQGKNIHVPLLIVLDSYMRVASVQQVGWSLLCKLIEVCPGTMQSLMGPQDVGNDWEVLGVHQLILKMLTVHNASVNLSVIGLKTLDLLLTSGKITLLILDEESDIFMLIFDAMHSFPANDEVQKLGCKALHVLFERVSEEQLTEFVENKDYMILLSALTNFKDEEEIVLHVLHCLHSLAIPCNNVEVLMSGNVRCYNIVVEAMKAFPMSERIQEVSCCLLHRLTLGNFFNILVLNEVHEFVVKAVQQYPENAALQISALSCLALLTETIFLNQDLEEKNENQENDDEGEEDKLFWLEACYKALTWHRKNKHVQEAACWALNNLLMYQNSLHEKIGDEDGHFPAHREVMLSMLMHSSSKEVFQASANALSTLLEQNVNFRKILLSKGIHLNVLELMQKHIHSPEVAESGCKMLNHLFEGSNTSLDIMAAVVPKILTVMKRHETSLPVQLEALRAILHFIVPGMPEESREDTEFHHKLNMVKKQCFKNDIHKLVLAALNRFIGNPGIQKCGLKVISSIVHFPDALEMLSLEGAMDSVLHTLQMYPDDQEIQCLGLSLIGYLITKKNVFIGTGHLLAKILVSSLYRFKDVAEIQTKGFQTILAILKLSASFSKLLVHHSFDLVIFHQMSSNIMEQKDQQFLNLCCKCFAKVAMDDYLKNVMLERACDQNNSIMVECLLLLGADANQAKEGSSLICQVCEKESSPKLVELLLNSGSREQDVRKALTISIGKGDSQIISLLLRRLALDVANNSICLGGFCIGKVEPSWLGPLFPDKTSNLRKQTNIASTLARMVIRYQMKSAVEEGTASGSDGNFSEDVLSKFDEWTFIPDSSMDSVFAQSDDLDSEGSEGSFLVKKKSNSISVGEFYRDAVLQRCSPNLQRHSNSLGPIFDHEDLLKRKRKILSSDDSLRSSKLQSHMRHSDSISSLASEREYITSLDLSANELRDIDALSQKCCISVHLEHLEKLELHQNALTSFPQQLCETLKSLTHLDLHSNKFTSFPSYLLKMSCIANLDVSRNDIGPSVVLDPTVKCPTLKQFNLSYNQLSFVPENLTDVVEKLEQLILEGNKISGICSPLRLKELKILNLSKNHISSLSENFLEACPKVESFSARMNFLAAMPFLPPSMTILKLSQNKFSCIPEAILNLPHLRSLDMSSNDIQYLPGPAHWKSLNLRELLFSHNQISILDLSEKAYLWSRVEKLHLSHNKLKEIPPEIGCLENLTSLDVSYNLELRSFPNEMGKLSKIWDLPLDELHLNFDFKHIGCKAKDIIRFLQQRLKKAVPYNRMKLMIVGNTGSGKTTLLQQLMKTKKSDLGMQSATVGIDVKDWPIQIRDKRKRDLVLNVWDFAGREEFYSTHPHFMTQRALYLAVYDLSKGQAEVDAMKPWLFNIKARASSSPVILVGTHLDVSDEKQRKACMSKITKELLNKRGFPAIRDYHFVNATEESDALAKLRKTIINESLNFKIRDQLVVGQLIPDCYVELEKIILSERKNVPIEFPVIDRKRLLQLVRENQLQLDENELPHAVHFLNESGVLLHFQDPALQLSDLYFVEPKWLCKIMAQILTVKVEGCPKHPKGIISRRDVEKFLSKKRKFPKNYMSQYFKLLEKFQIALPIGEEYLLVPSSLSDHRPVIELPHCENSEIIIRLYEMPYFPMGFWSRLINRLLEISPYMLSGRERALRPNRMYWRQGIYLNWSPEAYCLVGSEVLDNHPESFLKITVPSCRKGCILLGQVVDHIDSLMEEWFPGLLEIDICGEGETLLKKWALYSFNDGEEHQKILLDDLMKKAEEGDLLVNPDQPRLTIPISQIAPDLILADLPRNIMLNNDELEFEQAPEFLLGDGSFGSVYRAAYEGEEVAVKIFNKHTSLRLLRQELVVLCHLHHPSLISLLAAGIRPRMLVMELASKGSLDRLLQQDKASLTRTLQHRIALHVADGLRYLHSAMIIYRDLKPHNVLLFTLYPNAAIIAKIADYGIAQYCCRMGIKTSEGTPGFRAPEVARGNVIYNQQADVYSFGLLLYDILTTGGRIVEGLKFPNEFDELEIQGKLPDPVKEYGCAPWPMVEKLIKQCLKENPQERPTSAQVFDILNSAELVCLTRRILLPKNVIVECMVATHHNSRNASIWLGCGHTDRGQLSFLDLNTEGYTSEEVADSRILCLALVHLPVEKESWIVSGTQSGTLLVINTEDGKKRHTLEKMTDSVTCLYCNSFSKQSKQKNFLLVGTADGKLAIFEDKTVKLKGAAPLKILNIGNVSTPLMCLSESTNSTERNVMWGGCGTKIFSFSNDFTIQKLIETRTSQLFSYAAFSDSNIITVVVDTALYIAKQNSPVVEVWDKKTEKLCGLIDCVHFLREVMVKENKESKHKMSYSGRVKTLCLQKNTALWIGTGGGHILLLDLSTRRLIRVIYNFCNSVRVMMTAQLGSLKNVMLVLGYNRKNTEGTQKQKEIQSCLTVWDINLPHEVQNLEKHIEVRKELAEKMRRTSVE
The target is the same in test [15]. To be noted: at 1 µM.
The subject of test [16] is Leucine-rich repeat serine/threonine-protein kinase 2 (Homo sapiens), Q5S007 [G2019S]. The following applies: at 0.1 µM.
The test system is the same in test [17]. The following applies: at 1 µM.

Chain of Leucine-rich repeat serine/threonine-protein kinase 2 (Homo sapiens), Q5S007 [G2019S] (Q5S007 whole entry G2019S): as the sequence (Q5S007 whole entry) above, with G2019S counted along it

`COc1cc2ncn(-c3cc(OCc4ccccc4C(F)(F)F)c(C(N)=O)s3)c2cc1OC`: the inhibition was 10.3% in test [1]; 1.77% in [2]; 7.91% in [3]; -2.01% in test [4]; -1.32% in [5]; 5.82% in test [6]. Further, the inhibition in test [7] is 4.85%; in test [8], 3.47%; in [9] it was 3.52%; in test [10] it was 1.99%; in [11], -0.64%; in test [12], 1.2%. Moreover, the inhibition in [13] worked out at 1.85%; in [14] it was 1.63%; in [15], 16.1%; in test [16], 5.35%; in test [17], 40.1%.
As to `CC1=C(C(=O)Nc2ccc3[nH]ncc3c2)C(c2ccc3ccccc3c2)CC(=O)N1` (stereo unspecified), the inhibition in test [1] is 6.2%; in test [2], 16.6%; in test [3], 62.9%; in test [4], 3.08%; in test [5], 2.98%; in test [6], 8.21%. Moreover, the inhibition in test [7] was found to be 43.5%; in [8], 8.51%; in test [9] it was 45.2%; in test [10] it was 1.05%; in test [11] it was 1.65%; in test [12], 3.06%. In addition, the inhibition worked out at 0.83% in [13]; 4.73% in test [14]; 10.1% in test [15]; 6.31% in [16]; 25% in test [17].
`Nc1nc(-c2ccccn2)c(-c2ccc3ncccc3n2)s1`: the inhibition in [1] is 2.67%; in test [2], -0.44%; in test [3], 0.23%; in [4], 0.82%; in [5], 0.6%; in test [6], 3.55%. Also, the inhibition was 7.22% in [7]; 3.63% in test [8]; 5.74% in [9]; 2.42% in [10]; 2.42% in test [11]; -3.29% in test [12]. In addition, the inhibition was 1.27% in test [13]; 2.15% in [14]; 4.38% in [15]; 1.86% in test [16]; 5.88% in test [17].
On to `N#Cc1c(NC(=O)c2cccc3ccccc23)sc2c1CCCC2`, for which the inhibition turned out to be 2.06% in [1]; 3.08% in test [2]; 2.43% in [3]; 2.19% in [4]; 4.42% in test [5]; 4.29% in [6]. The inhibition was 5.63% in [7]; 4.43% in [8]; 5.4% in [9]; -0.45% in test [10]; 3.48% in [11]; 2.64% in test [12]. Besides, the inhibition in test [13] came out at 1.05%; in [14] it was 1.35%; in [15], 2.73%; in [16], 1.99%; in [17] it was 3.65%.
`COc1cc2ncn(-c3cc(OCc4ccccc4Cl)c(C(N)=O)s3)c2cc1OC`: the inhibition in [1] was 9.65%; in [2], 3.58%; in test [3] it was 17.9%; in [4], -2.94%; in test [5] it was 0.47%; in [6], 2.05%. The inhibition came to 2.15% in test [7]; 1.45% in test [8]; 2.82% in test [9]; 0.16% in [10]; 0.88% in test [11]; 2.64% in [12]. In addition, the inhibition was 0.8% in test [13]; 2.12% in test [14]; 14.5% in test [15]; 12% in [16]; 54.5% in test [17].
For `[O-][S+]1CCN(Cc2ccc(-c3ccc4ncnc(Nc5ccc(OCc6ccccc6)c(F)c5)c4c3)o2)CC1`, the inhibition amounted to 3.36% in test [1]; 5.74% in [2]; 30.5% in [3]; 2.48% in [4]; 1.13% in test [5]; 2.02% in test [6]. For the same compound, the inhibition was 5.8% in test [7]; 2.97% in test [8]; 6.44% in test [9]; -0.54% in test [10]; -3.42% in test [11]; 3.06% in test [12]. The inhibition in [13] was 1.06%; in [14], 2.89%; in test [15], 2.77%; in test [16], 2.32%; in test [17] it was 8.38%.
With `O=C1Nc2ccc(C(=O)c3ccco3)cc2C1=Cc1cc(Cl)c(O)c(Cl)c1`, the inhibition amounted to 8.57% in [1]; 2.58% in test [2]; 15.8% in test [3]; 2.14% in test [4]; 3.97% in test [5]; 11.8% in [6]. In addition, the inhibition in [7] turned out to be 26.7%; in test [8], 12.5%; in test [9] it was 27.4%; in [10], 2.35%; in [11] it was 48.6%; in [12], 3.84%. Also, the inhibition turned out to be 5.2% in [13]; 22.8% in test [14]; 24% in test [15]; 61.1% in test [16]; 63.9% in test [17].
With `CCCN1CCC(Oc2cc(Nc3nc(Nc4cccc(F)c4C(N)=O)c4cc[nH]c4n3)c(OC)cc2Cl)CC1`, the inhibition in test [1] was 1.14%; in [2], 1.16%; in test [3] it was 1.57%; in [4], -1.5%; in test [5], 0.24%; in test [6], 2.31%. Moreover, the inhibition in test [7] is 24.1%; in test [8] it was 1.35%; in test [9], 23.7%; in test [10], -1.14%; in test [11], 5.41%; in test [12], -2.83%. The inhibition in test [13] worked out at 2.25%; in test [14], 11.5%; in test [15] it was 19.6%; in [16], 12.8%; in test [17], 55.9%.
